From PubChem BioAssay
Calls of active or inactive are those of the source. Unless noted, the rule behind the calls is not given here.

Assays:
[1] = system: Wnt5a (protein binding on small-molecule microarray); assay: Wnt5a binders on small-molecule microarray, primary screen, biophysical, 635/667 nm fluorescence (AID 1142); conditions: 635 nm fluorescence, higher = more signal;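 note: fluorescence read at 667 nm with signal to noise per printed feature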
[2] = cell viability in Huh7 cells, primary screen, cytotoxicity control for HCV replication inhibitor project, CellTiter-Glo luminescence, basal, 48 h (AID 1143); conditions: Huh7 HCV replicon, higher = more signal, called active from +8 up or from −8 down;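 note: Huh7 hepatoma cells carrying a hepatitis C replication reporter with no stimulus; test concentration not given here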
[3] = P. aeruginosa biofilm formation inhibitors, primary screen, PAO1 strain, BacTiter-Glo luminescence, LB-PBS (AID 1144); conditions: 12 h, higher = more signal
[4] = CREB reporter modulators without forskolin, primary screen, cell-based, PC12, CRE-LacZ reporter, unstimulated (AID 1145); conditions: no forskolin, luminescence, 4.5 h, higher = more signal, called active from +8 up or from −8 down
[5] = CREB reporter modulators under forskolin, primary screen, cell-based, PC12, CRE-LacZ reporter, forskolin-stimulated (AID 1146); conditions: luminescence, 4.5 h, higher = more signal, called active from +8 up or from −8 down;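 note: PC12 cells with 6xCRE LacZ reporter stimulated by forskolin 10 µM; beta-galactosidase reporter signal reflecting CREB driven transcription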
[6] = target: Streptavidin (Streptomyces avidinii) (UniProt P22629); assay: streptavidin binders on small-molecule microarray, primary screen, artefact control for SMM compound annotation, biophysical, 635/667 nm fluorescence (AID 1147); conditions: streptavidin binding, higher = more signal;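 note: signal reflects streptavidin binding to arrayed compounds as a control protein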
[7] = small-molecule binders of probe aInhba, primary screen, biochemical, small-molecule microarray, 635/667 nm fluorescence (AID 1148); conditions: higher = more signal;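 note: score merges 667nm spot fluorescence with signal-to-noise for antibody binding to printed compounds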
Torsin-1A (Homo sapiens) [8] = target: Torsin-1A (Homo sapiens) (UniProt O14656); assay: torsin A binders from cell lysate, primary screen, small-molecule microarray, wild-type, 635/667 nm (AID 1149); conditions: COS7 hTOR1A-WT lysate, 635 nm fluorescence, higher = more signal
Torsin-1A (Homo sapiens) [9] = target: Torsin-1A (Homo sapiens) (UniProt O14656); assay: small-molecule binders of mutant TOR1A in lysate, primary screen, cell lysate, small-molecule microarray, COS7 lysate, 635/667 nm fluorescence (AID 1150); conditions: COS7 hTOR1A mutant lysate, 635 nm fluorescence, higher = more signal;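 note: score pools 667 nm emission and signal to noise measuring lysate protein binding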
[10] = system: Sonic hedgehog protein (Shh); assay: small-molecule binders of Shh protein, primary screen, biochemical, small-molecule microarray, 635/667 nm fluorescence (AID 1151); conditions: small-molecule microarray binding, 635 nm fluorescence; higher = more signal;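 note: Shh protein binding to compounds spotted on small-molecule microarray slides; score combines spot fluorescence intensity with signal-to-noise across triplicate slides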

Sequence of Streptavidin (Streptomyces avidinii) (P22629 whole entry, looked up): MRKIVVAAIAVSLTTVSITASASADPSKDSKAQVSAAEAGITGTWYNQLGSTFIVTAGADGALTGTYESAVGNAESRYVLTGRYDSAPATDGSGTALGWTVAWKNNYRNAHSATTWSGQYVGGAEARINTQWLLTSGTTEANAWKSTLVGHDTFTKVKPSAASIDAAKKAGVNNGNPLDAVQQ
Sequence of Torsin-1A (Homo sapiens) (O14656 whole entry, looked up): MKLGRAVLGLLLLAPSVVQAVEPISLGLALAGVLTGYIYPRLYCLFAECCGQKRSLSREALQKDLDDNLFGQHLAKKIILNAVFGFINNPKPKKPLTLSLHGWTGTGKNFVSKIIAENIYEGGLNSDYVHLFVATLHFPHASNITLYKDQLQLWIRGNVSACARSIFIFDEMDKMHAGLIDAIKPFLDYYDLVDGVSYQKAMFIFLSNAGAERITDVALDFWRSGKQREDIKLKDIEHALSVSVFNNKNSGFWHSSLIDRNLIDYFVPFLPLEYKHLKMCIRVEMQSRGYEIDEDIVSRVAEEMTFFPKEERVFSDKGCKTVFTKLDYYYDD

Compound | composite z-score [1] | z-score [2] | z-score [3] | z-score [4] | z-score [5] | composite z-score [6] | composite z-score [7] | composite z-score (Torsin-1A (Homo sapiens) [8]) | composite z-score (Torsin-1A (Homo sapiens) [9]) | composite z-score [10]
CCOC(=O)C1=CC[C@@H](c2ccccc2C(F)(F)F)N(S(=O)(=O)c2ccc(C)cc2)C1 | 0.658 | -5.24 (inactive) | -0.0874 (inactive) | 0.238 (inactive) | -0.596 (inactive) | 0.867 | 0.693 | -0.117 | 2.07 | 0.0555
Cc1ccc(S[C@]2(C(=O)O)CC(=O)N(Cc3ccccc3Cl)[C@@H]2c2ccc(CO)cc2)cc1 | 0.0044 | -1.55 (inactive) | 0.596 (inactive) | 0.441 (inactive) | 1.27 (inactive) | -0.868 | -0.0791 | -0.951 | 0.822 | -0.259
C=CCOC(=O)[C@@H]1[C@H]2C(=O)O[C@H](c3ccccc3)[C@H](c3ccccc3)N2[C@H](c2ccc(OCCOC(=O)[C@H]3C[C@H]4C(=O)N[C@@H](CCCCNC(C)=O)C(=O)N4[C@H]3c3cccc(OCCO)c3)cc2)[C@@]12C(=O)Nc1ccc(I)cc12 | 0.218 | -0.495 (inactive) | -0.929 (inactive) | -0.256 (inactive) | 0.215 (inactive) | 0.356 | -0.0313 | 1.01 | 0.495 | 1.89
O=C(CS)NCCCCCCNC(=O)[C@@H]1C[C@@H]2C(=O)N3CCC[C@H]3C(=O)N2[C@@H]1c1cccc(OCCO)c1 | 0.939 | -0.497 (inactive) | -1.05 (inactive) | -1.35 (inactive) | -1.07 (inactive) | 0.283 | -0.128 | 1.19 | 1.34 | 1.7
CN1C(=O)[C@@]2(CCS(=O)(=O)c3ccccc3)N=C(c3ccc(OCCCO)cc3)O[C@H]2c2ccccc21 | 0.388 | -4.49 (inactive) | -0.413 (inactive) | 0.0918 (inactive) | -0.196 (inactive) | 1.8 | -0.0384 | 1.55 | 0.397 | 0.203
C=CCOC(=O)[C@@H]1[C@H]2C(=O)O[C@H](c3ccccc3)[C@H](c3ccccc3)N2[C@H](c2ccc(OCCOC(=O)[C@H]3C[C@H]4C(=O)N[C@@H](CCCCN(C)C)C(=O)N4[C@H]3c3cccc(OCCO)c3)cc2)[C@@]12C(=O)Nc1ccc(I)cc12 | 0.402 | -0.015 (inactive) | 0.172 (inactive) | -0.801 (inactive) | 0.387 (inactive) | 0.458 | 0.019 | 1.61 | 1.52 | 2.05
CCOC(=O)C[C@H]1[C@H](OC(=O)c2ccc(-c3ccccc3)cc2)[C@@H](NC(=O)C2CCCCC2)c2cc(OCCCO)ccc2N1C(=O)c1ccccc1 | 0.0722 | -0.0788 (inactive) | -0.376 (inactive) | -0.0247 (inactive) | 0.178 (inactive) | 0.947 | -0.133 | -0.0488 | 0.221 | 0.957
COCCOC(=O)N1C(=O)[C@@]2(c3cc(C#Cc4ccc(OC)cc4)ccc31)[C@H](C(=O)NC[C@H](O)c1ccccc1)[C@H]1C(=O)O[C@H](c3ccccc3)[C@H](c3ccccc3)N1[C@@H]2c1ccc(O)cc1 | 0.317 | -2.05 (inactive) | -0.392 (inactive) | -1.01 (inactive) | -1.19 (inactive) | 0.582 | 0.0228 | 0.772 | 0.527 | 1.73
CCCCN1CC=CC23O[C@@H]4C=CCOC(=O)[C@@H]4[C@H]2C(=O)N(C(C)CO)[C@@H]3C1=O (stereo not given in full) | -0.166 | -0.251 (inactive) | 1.27 (inactive) | -0.488 (inactive) | 0.401 (inactive) | -0.78 | -0.128 | 0.0171 | -0.241 | -0.213
CN(C)CCCNC(=O)[C@@]1(c2ccc([N+](=O)[O-])cc2)CC(=O)N(CC23CC4CC(CC(C4)C2)C3)[C@@H]1c1ccc(CO)cc1 | 0.461 | -5.82 (inactive) | -0.262 (inactive) | -0.295 (inactive) | -0.741 (inactive) | 2.03 | 0.641 | -0.183 | 0.0626 | 0.989
COC1(C)CN(Cc2ccccc2Br)[C@H](/C=C/c2ccccc2)[C@H](Cc2ccccc2)O1 (stereo not given in full) | -0.243 | -0.391 (inactive) | -0.198 (inactive) | 1.93 (inactive) | 0.874 (inactive) | -0.332 | -0.0719 | -0.558 | 0.357 | -0.191
C[N+](C)(C)CCCC[C@@H]1NC(=O)[C@@H]2C[C@H](C(=O)O)[C@H](c3ccc(O)cc3)N2C1=O | -0.535 | 0.462 (inactive) | -0.771 (inactive) | 0.0043 (inactive) | 0.563 (inactive) | -1.08 | -0.103 | -1.07 | -0.909 | -0.0334
COc1ccc(C(O)C2C=CC3C(=O)N(Cc4ccccc4)C(=O)C3N2n2cnnc2)c2ccccc12 (stereo not given) | -0.795 | -3.64 (inactive) | 0.038 (inactive) | -0.126 (inactive) | -0.138 (inactive) | -0.677 | -0.0136 | 1.95 | 0.432 | -0.237
O=C(NC1CC1)[C@@H]1c2ccccc2C(=O)N(Cc2ccccc2)[C@H]1c1ccc(CO)cc1 | 0.336 | -0.878 (inactive) | -0.55 (inactive) | -0.825 (inactive) | -1.22 (inactive) | -0.928 | 0.0111 | -0.892 | -0.665 | 0.443
CC[C@@H]1[C@H]2C3C(=O)N(CC)C(=O)C3CC(=O)[C@H]2[C@H](c2ccc(C)cc2)N1S(=O)(=O)c1ccc(C)cc1 (stereo not given in full) | 0.163 | -2.9 (inactive) | 0.394 (inactive) | -0.77 (inactive) | -0.878 (inactive) | 1.4 | -0.0986 | -0.343 | 0.112 | 0.514
C=CCOC(=O)[C@H]1[C@@H]2C(=O)O[C@@H](c3ccccc3)[C@@H](c3ccccc3)N2[C@@H](c2ccc(OCCOC(=O)[C@H]3C[C@H]4C(=O)N[C@@H](Cc5ccccc5)C(=O)N4[C@H]3c3cccc(OCCO)c3)cc2)[C@]12C(=O)Nc1ccc(I)cc12 | 0.971 | -0.441 (inactive) | -0.283 (inactive) | 0.688 (inactive) | 0.144 (inactive) | 0.309 | -0.0112 | 0.703 | 0.815 | 2.16
O=C(O)[C@]1(Cc2ccccc2)N=C(c2ccc(OCCCO)cc2)O[C@@H]1c1ccccc1 | -0.159 | -1.14 (inactive) | 0.534 (inactive) | -0.445 (inactive) | -0.471 (inactive) | -0.423 | -0.119 | -0.639 | -0.411 | -1.78
CN(C)C(=O)[C@]1(CCC(=O)OC(C)(C)C)N=C(c2ccc(OCCCO)cc2)O[C@@H]1c1ccccc1 | 0.677 | 0.325 (inactive) | 1.02 (inactive) | 0.493 (inactive) | 0.524 (inactive) | -0.092 | -0.0791 | 0.69 | 2.2 | -0.857
Cc1c(NC(=O)/C(C#N)=C/C=C/c2ccccc2[N+](=O)[O-])c(=O)n(-c2ccccc2)n1C | -0.145 | -3.01 (inactive) | 0.365 (inactive) | -0.0243 (inactive) | 25.4 (active) | 0.293 | -0.176 | 0.185 | 0.331 | 0.844
C=CCN1C(=O)[C@@]2(CCC(=O)OC(C)(C)C)N=C(c3ccc(OCCCO)cc3)O[C@H]2c2ccccc21 | 0.228 | -4.68 (inactive) | 0.324 (inactive) | 0.573 (inactive) | -2.25 (inactive) | 0.57 | 0.0588 | -0.0862 | 0.0147 | 0.832
COC(=O)[C@]1(CCS(=O)(=O)c2ccccc2)N=C(c2ccc(OCCCO)cc2)O[C@@H]1c1ccccc1CN=[N+]=[N-] | 0.419 | -4.23 (inactive) | -0.32 (inactive) | 1.73 (inactive) | -1.37 (inactive) | 0.379 | 0.0655 | 1.33 | 0.69 | 0.738
CN1C2C=C(CCCO)C(C3C(=O)N(C(N)=O)C(=O)C32)C1c1cccs1 (stereo not given) | 2.03 | 0.148 (inactive) | 0.628 (inactive) | -1.09 (inactive) | -0.23 (inactive) | 0.0783 | -0.0963 | 0.21 | 0.429 | 0.279
COCCCNC(=O)[C@@H]1c2ccccc2C(=O)N(Cc2ccccc2C(F)(F)F)[C@H]1c1ccc(CO)cc1 | 0.143 | 0.442 (inactive) | 0.309 (inactive) | -0.385 (inactive) | -1.45 (inactive) | -0.194 | 0.0536 | 0.285 | 0.331 | 0.23
CC(=O)NCCCC[C@@H]1NC(=O)[C@@H]2C[C@H](C(=O)O)[C@H](c3ccc(O)cc3)N2C1=O | -0.734 | 0.454 (inactive) | -0.646 (inactive) | -0.679 (inactive) | 0.407 (inactive) | -1.04 | -0.335 | -2.46 | -2.19 | -0.96
NC(=O)NCC#Cc1ccc2c(c1)[C@]1(C(=O)N2)[C@H](c2ccc(O)cc2)N2[C@H](c3ccccc3)[C@H](c3ccccc3)OC(=O)[C@H]2[C@@H]1C(=O)Nc1nc2ccccc2s1 | 0.303 | -0.623 (inactive) | -1.41 (inactive) | -0.788 (inactive) | -0.988 (inactive) | 0.106 | -0.0018 | 0.374 | -0.0346 | 1.09
CC(C)N1CC=CC23O[C@@H]4C=CCCOC(=O)C4[C@H]2C(=O)N(CCO)[C@@H]3C1=O (stereo not given in full) | -0.496 | -0.102 (inactive) | -2.21 (inactive) | -1.99 (inactive) | -0.665 (inactive) | -0.516 | -0.213 | 0.862 | 0.875 | -0.0837
COC(=O)[C@@]1(Cc2ccc(OC)cc2)[C@H]2c3cc(C(=O)N(C)C)n(Cc4ccccc4)c3C[C@H]2CN1C(=O)c1ccccc1 | -0.0424 | -3.07 (inactive) | -0.784 (inactive) | -0.764 (inactive) | 0.592 (inactive) | 0.707 | 0.0882 | -0.0982 | 0.14 | -1.21
CCOC(=O)C[C@H]1[C@H](OC(=O)c2ccc(C(=O)c3ccccc3)cc2)[C@@H](NC(=O)c2ccc3ccccc3c2)c2cc(OCCCO)ccc2N1C(=O)c1ccccc1 | 0.173 | -0.0506 (inactive) | -0.0382 (inactive) | 0.0777 (inactive) | -0.506 (inactive) | 0.849 | -0.105 | 0.196 | 0.321 | 0.867
